Molecules are shown by their SMILES. Hit rate of the full screen: of about 290,000 compounds, about 3,300 (1.1%) were called active. Only a selection was taken, and actives are over-represented in it overall. Unmarked numbers belong to inactive results. No stated cut-off is given here; in the data, active means binding response below about 67% or above about 130%; inconclusive means no clear call, values can overlap the other calls; inactive means in between.

The target of this assay is Mitogen-activated protein kinase kinase kinase 2 (Homo sapiens) (UniProt Q9Y2U5). Kind of assay: wildtype MEKK2 PB1-MEK5 interaction, increase or decrease – biochemical, multiplex bead flow cytometry, Alexa488-MEK5, primary screen (AID 1531). Particulars: Alexa488-MEK5 binding to MEKK2 WT, at 10 µM, actives lie on both sides. For orientation: Flow cytometry measures light scatter and fluorescence of single cells or particles in a stream.
For `Fc1ccccc1/C=N/Nc1cc(N2CCCCC2)ncn1`, the binding response (% of control) is 108%.
Regarding `Cc1cccc2sc(N(CCCN(C)C)C(=O)CCS(=O)(=O)c3ccccc3)nc12`, the binding response (% of control) is 119%.
`CCn1c(SCC(=O)NC2CC2)nnc1-c1ccccc1OC`: the binding response (% of control) was 100%.
Next, `CC(=O)N(C)c1ccc(NC(=O)C(F)(F)F)cc1`: -2% [inhibitor] (active); `COc1ccccc1N1N=C(c2cccs2)CC1c1ccccc1` (stereo not drawn): 93%; `CC(C)c1c(C(=O)N/N=C/c2ccccc2C(=O)O)nnn1-c1nonc1N`: 102%.
As for `Cc1cccc(OCC(O)CN2CCN(CCN3C(=O)c4cccc5cccc(c45)C3=O)CC2)c1C` (stereo not drawn), the binding response (% of control) is 146% (active).
Turning to `COc1ccc(Cl)cc1NC(=O)NCC1CCN(Cc2ccccc2F)CC1`, the binding response (% of control) was 118%.
Next, `CCn1cc(CN2CCC(n3nccc3NC(=O)CCCc3ccccc3)CC2)c(C)n1`: 108%.
In the case of `CCc1cccc(CC)c1NC(=S)NCc1ccc2[nH]c(C)cc2c1`, the binding response (% of control) is 102%.
For the compound `CCOC(=O)c1cc2c(ccn2C)n1CC(=O)N1CCC(C)CC1`, the binding response (% of control) was 110%.
As for `O=C(c1ccccc1)c1ccc(C(=O)N2CCN(c3ccccc3)CC2)cc1`, the binding response (% of control) is 102%.
With `CC(C)[C@H](NC(=O)N1CCn2c1nc1ccccc12)C(=O)NC1CC1`, the binding response (% of control) is 101%.
As to `COc1ccc(C2CC(c3cccs3)=NN2C(=O)CCC(=O)O)cc1OC` (stereo not drawn), the binding response (% of control) is 108%.
As to `CC(Sc1nnc(CNC(=O)c2ccccc2F)n1C)C(=O)Nc1nccs1` (stereo not drawn), the binding response (% of control) is 101%.
As to `O=C(COC(=O)c1ccc(N2CCCC2=O)cc1)c1ccc(OC(F)F)cc1`, the binding response (% of control) is 0% [inhibitor] (active).
On to `CC1=NN(Cc2ccccc2)C(=O)/C1=C/c1ccc(N(C)C)cc1`, for which the binding response (% of control) was 109%.
`O=C(NCc1ccncc1)NC12CC3CC(CC(C3)C1)C2`: the binding response (% of control) is 87%.
Next, `COc1ccc(C#Cc2c(-c3ccc(OC)cc3)oc3ccc(-c4ccc5c(c4)OCO5)cc23)cc1`: 96%; `COc1ccc(NC(=O)CN2C(=O)COc3ccc(S(=O)(=O)N4CCOCC4)cc32)cc1`: 97%; `CCOc1ccc(/C=C2\SC(=S)N(NC(=O)c3ccncc3)C2=O)cc1OC`: 95%.
For `CCOC(=O)/C(C#N)=C/c1ccc(OCC(=O)Nc2ccccc2)c(OC)c1` the value was 37% [inhibitor] (active); for `C#CC(C)(C)NC(=O)CSc1nc2c(c(=O)n(C)c(=O)n2C)n1CCCC`, 106%.
With `O=C1NCC(=O)N(Cc2ccccc2)/C1=C/c1ccccc1`, the binding response (% of control) was -4% [inhibitor] (active).
Turning to `FC(F)(F)c1cccc(Nc2ncnc3ccccc23)c1`, the binding response (% of control) was 103%.
Take `COC(C[C@@H](O)C[C@H](O)[C@H](C)OCc1ccccc1)OC`: the binding response (% of control) was 92%.
For the compound `Cn1c(C(=O)NCCCN2CCN(c3cccc(Cl)c3)CC2)cc2c(=O)n(C)c3ccccc3c21`, the binding response (% of control) is 173% (active).
As to `CC(=O)c1ccc(S(=O)(=O)N(C)CCCC(=O)N(C)Cc2ccccc2F)cc1`, the binding response (% of control) was 105%.
With `CCC(C)(C)NC(=O)C1c2ccccc2Oc2ccccc21`, the binding response (% of control) is 97%.
As for `COc1ccccc1NC(=S)N1CCN(c2ccc(F)cc2)CC1`, the binding response (% of control) is 16% [inhibitor] (active).
Regarding `O=C(CN1C(=O)c2cccnc2Oc2ccc(Cl)cc21)NCCc1ccccc1`, the binding response (% of control) is 101%.
Next, `COc1cccc(CC2(CO)CCN(Cc3cnc(-c4cccc(C)c4)nc3)CC2)c1`: 98%.
Next, `Cc1nc2nc[nH]n2c(=O)c1C/C=C/c1ccccc1`: 83%; `CCOc1ccc(NC(=O)Nc2ccc(N(C)C(C)=O)cc2)cc1`: 97%.
On to `O=C(COc1ccc(Cl)cc1)Nc1ccc2c(c1)OCO2`, for which the binding response (% of control) was 100%.
Consider `CCOC(=O)C1(Cc2ccccc2C(F)(F)F)CCN(C(=O)c2cc(C)n(C)n2)CC1`, for which the binding response (% of control) was 91%.
Next, `Cc1ccc(-n2ncc(C(=O)NC3CC3)c2C2CCN(C(=O)OC(C)(C)C)CC2)c(C)c1`: 96%; `Cc1ccc(NC(=S)N(CCCN2CCCC2)Cc2cccn2Cc2ccc(Cl)cc2)cc1`: 181% (active).
For `CCN1/C(=C/C(=S)Nc2ccccc2)Sc2ccccc21` the value was 87%; for `CCCOc1ccc(C(=O)NCCc2ccccc2)cc1`, 94%.
Consider `CCOc1ccc(N/C=C/C(=O)c2ccccc2)cc1`, for which the binding response (% of control) was 109%.
For `CC1(OC(=O)CCc2ccccc2)C(=O)C=C2C=C(c3ccc(C#N)cc3)N(CCc3ccccn3)C=C2C1=O` (stereo not drawn), the binding response (% of control) is 111%.
On to `Cc1ccc(NC(=S)NCCc2ccc(Cl)cc2)c(C)c1`, for which the binding response (% of control) was 111%.
With `COCCNC(=S)Nc1cc(S(=O)(=O)N2CCOCC2)ccc1N1CCCCC1`, the binding response (% of control) is 103%.
Next, `COCC(C)NC(=O)COc1nncc2ccccc12` (stereo not drawn): 40% [inhibitor] (active).
For the compound `O=C(O)c1ccccc1C(=O)Nc1ccccc1[N+](=O)[O-]`, the binding response (% of control) is 0% (active).
Next, `O=C(O)CSc1c2c(nc3cc(C(=O)Nc4cccc(C(F)(F)F)c4)ccc13)CCCC2`: 105%; `CCOC(=O)N1CCC(NC(=O)CCc2ccccc2)CC1`: 107%.

The values are drawn from PubChem BioAssay AID1531 (NMMLSC, 2009).
